Wnt bcat act: activates Wnt/beta-catenin signaling in a reporter cell assay | activator, plate reader | activation, % at 9.35 µM | 1.2% of 300,000 active | AID 743398; in the data active = activation above about 30%, passing the limit was not always enough; inconclusive = no clear call, values can overlap the other calls
esBAF inh: SWI/SNF esBAF complex inhibition. mouse ES cells, Bmi1-luciferase knock-in reporter, 24 h; 100% = twice the neutral-well signal. reporter increase, % at 12.5 µM. 2% of 350,000 active; in the data active = activation above about 40%; inconclusive = no clear call, values can overlap the other calls;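 also: a rise in the Bmi1 reporter signal indicates esBAF inhibition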
TRPM1 prom inh: inhibitors of MITF-driven TRPM1 promoter in melanoma cells | SK-MEL-5 TRPM1 promoter luciferase, 24 h | inhibition, % at 12.5 µM | 0.83% of 330,000 active | AID 488899;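 active = mean inhibition across replicates of 60% or more, whatever share of single replicates reaches that level; inconclusive = some that reach 60%, reason not given; inactive = mean inhibition across replicates below 60%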
LMP1 NFkB inh: inhibitors of Epstein-Barr LMP1-induced NF-kappaB reporter; LMP1-induced NF-kappaB luciferase reporter cells, luminescence; inhibition, % at 12.5 µM; 0.69% of 350,000 active; in the data active = inhibition above about 41%; inconclusive = no clear call, values can overlap the other calls
Statin myotox sup: suppressors of simvastatin-induced myotoxicity in C2C12 myotubes; 0.78% of 330,000 active; ATP luminescence, 48 h; scaled: DMSO 0, geranylgeraniol control 100; rescue of ATP level, % at 7.49 µM;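 active = mean ATP rescue above about 67%, or every replicate alone reaching that limit, limit read from the data, passing the limit was not always enough; inconclusive = no clear call, values can overlap the other calls; inactive = mean under the limit and some replicate under it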;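 also: myotubes were challenged with 10 µM simvastatin during compound exposure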
MITF act: activators of MITF-driven TRPM1 promoter activity in SK-MEL-5 cells | AID 588334 | activation, % at 12.5 µM | SK-MEL-5 TRPM1-promoter luciferase, 24 h; % of positive control, neutral wells = 0 | 0.75% of 300,000 active;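 active = mean activation of at least 80% with every replicate also reaching 80%; inconclusive = mean reaches 80% but some replicate falls short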
Hits are given with their value. This is a sample that favours compounds with a hit; in the whole collection about 4% have one here.

Results for CN1CCN(C(=O)C[C@H]2CC[C@H](NC(=O)Nc3ccccc3F)[C@H](CO)O2)CC1 ?
esBAF inh: inactive; Statin myotox sup: inactive

What do the screens show for `Cc1cc2oc(C(=O)Nc3nonc3C)c(C)c2cc1Cl`?
Wnt bcat act: inactive; esBAF inh: 43.8; TRPM1 prom inh: inactive; LMP1 NFkB inh: inactive; Statin myotox sup: inactive; MITF act: inactive

What do the screens show for `O=C(/C=C/c1ccccc1)CCN1CCOCC1`?
Wnt bcat act: inactive; TRPM1 prom inh: inactive; LMP1 NFkB inh: inactive

What do the screens show for `O=C(N/N=C/C(Br)=C/c1ccccc1)c1cccs1`?
Wnt bcat act: inconclusive; TRPM1 prom inh: inactive; LMP1 NFkB inh: inactive; MITF act: inactive

How did CCS(=O)(=O)c1ccc2oc(Nc3ccccc3Cl)nc2c1 do in these assays?
Wnt bcat act: inactive; esBAF inh: inconclusive; TRPM1 prom inh: inactive; LMP1 NFkB inh: inactive; Statin myotox sup: inactive; MITF act: inactive

What do the screens show for `COc1cc([N+](=O)[O-])cc(/C=N/NC(=O)c2ccc(C)nc2)c1O`?
Wnt bcat act: inactive; TRPM1 prom inh: inactive; LMP1 NFkB inh: inactive; MITF act: inactive

What do the screens show for `COc1cc(/C=N/NC(=O)c2cc(C)oc2C)ccc1O`?
Wnt bcat act: inactive; esBAF inh: inactive; TRPM1 prom inh: inactive; LMP1 NFkB inh: inactive; Statin myotox sup: inactive; MITF act: inactive

Results for COc1ccc(C2NC(c3ccc(OC)c(OC)c3OC)C(C)C(=O)C2C)c(OC)c1OC (stereo unspecified) ?
Wnt bcat act: inactive; esBAF inh: inactive; TRPM1 prom inh: inactive; LMP1 NFkB inh: inactive; Statin myotox sup: 86; MITF act: inactive

Results for CC(Oc1ccc(F)cc1)C(=O)Nc1sc2c(c1C(=O)NCc1cccnc1)CCCC2 (stereo unspecified) ?
Wnt bcat act: inactive; esBAF inh: inactive; TRPM1 prom inh: inactive; LMP1 NFkB inh: inactive; Statin myotox sup: inactive

Results for Cc1cccnc1Nc1nc(-c2ccc(O)cc2O)cs1 ?
Wnt bcat act: inactive; esBAF inh: inactive; TRPM1 prom inh: inactive; LMP1 NFkB inh: inactive; MITF act: inactive

What do the screens show for `Cc1ccc(-c2cc(N)n3nc(-c4ccc(C)cc4)cc3n2)cc1`?
Wnt bcat act: inactive; esBAF inh: inactive; TRPM1 prom inh: inactive; LMP1 NFkB inh: 52; Statin myotox sup: inactive; MITF act: inactive

What do the screens show for `O=C1C=C(NCc2ccccc2)CCC1`?
Wnt bcat act: inactive; TRPM1 prom inh: inactive; LMP1 NFkB inh: inactive; MITF act: inactive

Results for CCOC(=O)c1ccccc1N/C=C/C(=O)c1ccccc1 ?
Wnt bcat act: 54; esBAF inh: inactive; TRPM1 prom inh: inactive; LMP1 NFkB inh: inactive; Statin myotox sup: inactive; MITF act: inactive

Results for Cc1ccc(C(=O)C[n+]2cc(-c3ccc(C)cc3)n3c2CCCCC3)cc1 ?
esBAF inh: inactive; TRPM1 prom inh: 76.2; LMP1 NFkB inh: inactive; Statin myotox sup: inactive; MITF act: inactive

How did CC1CCCCC1Nc1nc2ccc(Cl)cc2n2cnnc12 (stereo unspecified) do in these assays?
Wnt bcat act: inactive; esBAF inh: inactive; TRPM1 prom inh: inactive; LMP1 NFkB inh: inactive; Statin myotox sup: 97.7; MITF act: inactive

Results for O=C(c1ccncc1)N1CC[C@H]2[C@H](CO)Nc3ccc(Br)cc3[C@H]21 ?
esBAF inh: inactive; Statin myotox sup: inactive

What do the screens show for `CCc1cc(CNC(=O)CCc2nnc(CCCc3ccccc3)o2)on1`?
Wnt bcat act: 43.5; esBAF inh: 57.1; TRPM1 prom inh: inactive; LMP1 NFkB inh: inactive; Statin myotox sup: inactive; MITF act: 89.2

How did CC(=O)Nc1ccc2nc(NC(=O)COc3ccccc3C)sc2c1 do in these assays?
Wnt bcat act: inactive; esBAF inh: inactive; TRPM1 prom inh: inactive; LMP1 NFkB inh: inactive; Statin myotox sup: inactive; MITF act: inactive

What do the screens show for `CCC(CO)Nc1ccn2nc(-c3ccccc3)cc2n1` (stereo unspecified)?
Wnt bcat act: inactive; esBAF inh: 69; Statin myotox sup: inactive

What do the screens show for `CCNC(=O)[C@H]1[C@H](CO)[C@H]2Cn3c(ccc(-c4ccc(F)cc4)c3=O)[C@@H]1N2C(=O)C1CC1`?
esBAF inh: inactive; Statin myotox sup: inactive

Compound activity deposited in PubChem by Broad Institute.
